The values below come from PubChem BioAssay (Tox21).

SMILES strings stand for the structures. Records with an inconclusive call do not appear. Where a call stands in place of a potency, no number is given. Calls of active or inactive are those of the source. Calls come from the whole dose curve.
Potency is the fitted concentration of half-maximal effect.

The test is described as follows: qHTS assay to identify small molecule antagonists of the estrogen receptor alpha (ER-alpha) signaling pathway using the BG1 cell line (AID 743080).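 Note: BG1 cells stimulated with 17beta-estradiol alongside compound; nearly all actives have a fitted effect of over 25% in size.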 Conditions: BG1Luc4E2 ERE-luciferase antagonist mode, luminescence; series mostly up to 70.3 µM. The method in brief: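 Luciferase inhibition measured with ONE-Glo after 30 min at RT in BG1Luc4E2 cells given test compounds and 17beta-estradiol for 21.5 h at 37 C; CellTiter-Fluor viability read in the same wells beforehand.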
For the compound `C=CC[C@]1(O)CC[C@H]2[C@@H]3CCC4=CC(=O)CCC4=C3C=C[C@@]21C`, the Potency is 29.8 µM (active).
On to `O=S(=O)(O)C(F)(F)C(F)(F)C(F)(F)C(F)(F)F`, for which the Potency entry was “inactive”.
In the case of `ClP(Cl)(Cl)(Cl)Cl`, the Potency entry is “inactive”.
`N#CCC#N`: the Potency entry is “inactive”.
Regarding `NC(=O)C(Cl)(Cl)Cl`, the Potency result was “inactive”.
On to `CCCN(CC1CC1)c1c([N+](=O)[O-])cc(C(F)(F)F)cc1[N+](=O)[O-]`, for which the Potency result is “inactive”.
The value for `CCCCC(O)(Cn1cncn1)c1ccc(Cl)cc1Cl` (stereo not given) was 54.4 µM (active).
In the case of `COc1nn(CSP(=S)(OC)OC)c(=O)s1`, the Potency entry was “inactive”.
For the compound `O=C(CCl)c1ccc(Cl)cc1Cl`, the Potency result is “inactive”.
Regarding `O=C(CBr)c1ccccc1`, the Potency entry is “inactive”.
As to `CO/C=C(/C(=O)OC)c1ccccc1COc1cccc(C(F)(F)F)n1`, the Potency was 2.17 µM (active).
Next, `COCCOCCO`: “inactive”.
Turning to `CC1(C)CCC(Cc2ccc(Cl)cc2)C1(O)Cn1cncn1` (stereo not given), the Potency is 61.1 µM (active).
Take `OC(c1ccc(Cl)cc1)(c1ccc(Cl)cc1)c1cccnc1`: the Potency result is “inactive”.
For the compound `CCOP(=S)(OCC)Oc1cc(Cl)c(Br)cc1Cl`, the Potency entry was “inactive”.
`C[N+](C)(C)CCCl`: the Potency result is “inactive”.
In the case of `CC(C)(OO)c1ccccc1`, the Potency result was “inactive”.
In the case of `O=C1C(=O)c2cccc3cccc1c23`, the Potency result is “inactive”.
On to `c1cc2ccc3cccc4ccc(c1)c2c34`, for which the Potency entry was “inactive”.
Consider `IC(I)=C(I)I`, for which the Potency was 9.69 µM (active).
